PubChem BioAssay AID774 (SRMLSC, 2007)
Hit rate of the full screen: of about 65,000 compounds, about 15 (0.02%) were called active.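 Rule for the calls: active = single-dose screening hits from any of four coupled enzyme assays that gave an IC50 when retested across doses; inconclusive = no clear call, values can overlap the other calls; inactive = the rest.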 The list is a sample of the results.

Assay: NADH-endpoint coupling enzyme inhibition profiling – biochemical, MLSMR library, artefact control, profiling panel (AID 774);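 note: the DPM-DC format reads NADH fluorescence rather than 340 nm absorbance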
Settings: coupled PK/LDH NADH assays, four targets; at 10 µM; active compounds read high

inhibition, inactive:
COc1cc(OC)cc(C(=O)Nc2ccc(-c3nc4ccccc4o3)c(O)c2)c1 9%
CC1(C)C(=O)Nc2ccccc2N1C(=O)COC(=O)Cn1cnc2ccccc2c1=O 11%
CC1CCCCC1NC(=O)CCS(=O)(=O)c1cccc2nonc12 (configuration not stated) 2%
c1csc(CN2CCN(Cc3cccs3)C2c2cccs2)c1 5%
O=C(CSc1nnc(Cc2ccccc2)n1-c1ccccc1)N1CCOCC1 5%
CCc1c(O)nc(SCC(=O)N2CCCCC2)n(-c2ccccc2C)c1=O 11%
O=C(NC1CCN(Cc2ccccc2)CC1)c1ccccc1F 1%
Cc1ccc(NC(=O)c2cc(-c3ccc(C)o3)nc3ccccc23)nc1 5%
CCOC(=O)C1CCN(C(=O)Cc2c(C(=O)O)[nH]c3ccccc23)CC1 1%
Cc1ccn2cc(C(=O)NC3CCN(Cc4ccccc4)CC3)nc2c1 4%
CC1Cc2ccccc2N1C(=O)CSc1nc2ccccc2o1 (configuration not stated) 4%
COC(=O)CN(c1cccc(C(C)=O)c1)S(C)(=O)=O 6%
C[N+](C)(C)CCOP(=O)([O-])OC[C@H](O)CO 2%
COc1ccc(OC)c(C(=O)c2coc3ccc(OC)cc23)c1 0%
Cc1cc(C)nc(NC2=NCC(=O)N2c2ccc(Cl)cc2)n1 2%
Nc1ccc(-n2nncc2-c2ccco2)cc1 3%
CCOC(=O)CSc1nnc(CNC(=O)c2ccco2)n1-c1ccc(F)cc1 5%
CCOC(=O)C1C(=O)NC(N2CCN(c3ccccc3)CC2)=NC1c1ccco1 (configuration not stated) 7%
O=C(O)C1CCCN1S(=O)(=O)c1ccc2c(c1)CCC2 (configuration not stated) 8%
CNC(=O)n1ccc(C(=O)N2CCCCC2)n1 2%
Cc1ccc(-c2ccc(=O)n(CC(=O)NCCCN3CCCCC3)n2)cc1 8%
CN(Cc1ccccc1)c1nc2c(c(=O)[nH]c(=O)n2C)n1CCSc1nc2ccccc2[nH]1 4%
COC(=O)C(C)N(C#N)c1nc(C)nc(C)n1 (configuration not stated) 9%
CCOc1ccc(NC(=O)Nc2ccc(N(C)C(C)=O)cc2)cc1 4%
CC(c1ccco1)N(C(=O)c1ccc(S(=O)(=O)N2CCCCC2)cc1)c1ccccn1 (configuration not stated) 1%
Cc1ccc(-c2nc(COC(=O)c3c(C)noc3C)cs2)cc1 7%
COc1ccc(OCc2cccc(C(=O)N3CCCC3)c2)cc1 9%
CCOC(=O)N1CCN(C(=O)c2ccc(CN(c3ccc(C)c(C)c3)S(C)(=O)=O)cc2)CC1 2%
CCOC(=O)N1CCN(C(=O)COc2ccc(Br)cc2)CC1 5%
COc1ccccc1C(=O)N1CCN=C1SCc1cccnc1 2%
Cn1c(=O)[nH]c(=O)c2c1nc(CN(Cc1ccccc1)Cc1ccccc1)n2CCN1CCOCC1 0%
CCOC(=O)c1nnn(-c2nc(OC)nc(N(C)C)n2)c1-c1ccccc1 6%
O=C(CSc1nc2ccccc2o1)N1CCN(c2ccc(Cl)cc2)CC1 3%
CCOC(=O)N1CCN(C(=O)CN(C2CCCCC2)S(C)(=O)=O)CC1 3%
O=C(C1CCN(CC2CCCCC2)CC1)N1CCCC1 17%
O=C(CS(=O)(=O)c1cn(Cc2ccc(Cl)cc2)c2ccccc12)N1CCOCC1 1%
CC1CN(c2cc(=O)n(-c3cccc(Br)c3)c(=O)[nH]2)CC(C)O1 (configuration not stated) 2%
OC(COc1cccc(OCC(O)CN2CCCC2)c1)CN1CCCC1 (configuration not stated) 3%
COc1ccc(C2CC(c3ccc(C)cc3)Nc3nc(N)nn32)cc1 (configuration not stated) 1%
CCOc1ccc(-c2nnn(CC(=O)N3CCN(c4ccc(F)cc4)CC3)n2)cc1OCC 1%
COc1ccccc1Cc1nc(-c2ccc(C)cc2)no1 1%
Cc1cc(=O)[nH]c(=S)[nH]1 0%
COc1ccccc1C1/C(=C(/O)c2ccc(OC(C)C)cc2)C(=O)C(=O)N1c1cc(C)on1 (configuration not stated) 5%
OCCCNC(c1ccccc1)c1ccc(O)cc1 (configuration not stated) 6%
Cc1cc(C(F)(F)F)nn1CC(=O)N1CCCC1 2%
CCOC(=O)Cn1c(SC)nc2sc3c(c2c1=O)CC(C)(C)OC3 4%
COCCNC(=O)c1ccccc1-c1nc(-c2ccccc2Cl)no1 4%
Cc1nc(CNS(=O)(=O)c2cccnc2)cs1 5%
Cc1cc(C)nc(N(C#N)CC(=O)Nc2ccccc2)n1 7%
COc1ccc(-c2noc(CN(C)S(=O)(=O)c3ccc(C)cc3)n2)cc1 6%
CN1CCN(S(=O)(=O)c2ccc(NC(=O)c3ccco3)cc2)CC1 2%
CCOc1ccc(CN(Cc2ccco2)C(c2cccs2)c2nnnn2C(C)(C)C)cc1 (configuration not stated) 1%
CCOC(=O)c1ccc(N2C(=O)CC(N3CC(C)OC(C)C3)C2=O)cc1 (configuration not stated) 3%
CC(=O)Nc1ccc(S(=O)(=O)N2CCN(C3CCCCCCC3)CC2)cc1 6%
CC(C)(C)c1ccc(C(=O)NCCC(=O)NCc2ccco2)cc1 6%
CCSC1(SCC)N=C(N)C2(C#N)C(c3ccccc3)NC(C)=CC12C#N (configuration not stated) 1%
COc1ccccc1-n1nnnc1S(=O)(=O)Cc1ccc(Cl)cc1 5%
Cc1noc(C)c1S(=O)(=O)N(CC(=O)Nc1ccc2c(c1)OCCO2)c1ccc(C(C)C)cc1 8%
CCCCOC(=O)c1[nH]c(C)c(C(=O)OC)c1C 1%
CC(Oc1ccc(Cl)cc1)C(=O)Nc1ncccn1 (configuration not stated) 5%
Cc1noc(C)c1CSc1nc2cc(S(=O)(=O)N3CCOCC3)ccc2o1 4%
O=C1CCC(=O)N1CCOP1(=O)COc2ccccc2OC1 4%
O=C(NCc1ccc2c(c1)OCO2)c1cc2c(s1)CS(=O)(=O)C2 6%
CCCOP(=O)(c1ccc(N(C)C)cc1)C(O)c1cc(OC)c(OC)c(OC)c1 (configuration not stated) 2%
CSc1nc(C)nc2c1c(=O)n(C)c(=O)n2C 5%
Cc1nc(NCc2ccccc2)c(C(N)=O)c2c1COC(C)(C)C2 11%
CCN(CC)CCNC(=O)C1c2ccccc2C(=O)N(C)C1c1cn(C)c2ccccc12 (configuration not stated) 6%
CCOc1cc(C(=O)N2CCc3cc(OC)c(OC)cc3C2)ccc1OC(F)F 7%
Cc1cc(N2CCCC2)n2nc(C)c(-c3ccccc3)c2n1 8%
CSCCC(NC(N)=O)C(=O)N(C)CC(=O)Nc1ccc(C)cc1 (configuration not stated) 8%
CC(NCCO)C(=O)C12CC3CC(CC(C3)C1)C2 (configuration not stated) 4%
O=P(O)(CP(=O)(c1ccccc1)c1ccccc1)c1ccccc1 6%
COC(=O)c1cc(NC(=O)CN2CCC(C(N)=O)(N3CCCCC3)CC2)cc(C(=O)OC)c1 4%
ON=C1/C(=N\O)CC2(C/C1=N/O)OCCO2 2%
CCc1ccccc1NC(=O)CSc1nnc([C@@H](NC(=O)OC(C)(C)C)C(C)CC)o1 (some centres not stated) 5%
COc1ccc(-n2ncc3c(N4CCc5ccccc54)ncnc32)cc1 6%
CCOc1ccc(S(=O)(=O)N(CC(=O)O)c2ccccc2)cc1 1%
CCOc1cccc(NC(=O)CC#N)c1 6%
COC(=O)c1sccc1NC(=O)c1csc2c1CCCC2 5%
CCOC(=O)CNC(=O)CSc1nnc(COc2ccc(Cl)cc2)n1CC 8%
N#Cc1ccc(OCCN2C(=O)NC3(CCSC3)C2=O)cc1 (configuration not stated) 14%
CS(=O)(=O)N(Cc1nc2sc3c(c2c(=O)[nH]1)CCCC3)C1CCCCC1 3%
CCn1nc(NC(=O)c2ccco2)c2cc3ccc(C)cc3nc21 9%
N#CC(C(=O)c1ccc(S(=O)(=O)N2CCCCCC2)cc1)c1nc2ccccc2[nH]1 (configuration not stated) 8%
CC(=O)N(Cc1cccs1)C1CCOC(C)(C)C1 (configuration not stated) 5%
CCn1c(NCCc2ccc(OC)c(OC)c2)nc2c1c(=O)n(C)c(=O)n2C 7%
Nc1nc(SCCOc2ccccc2)n[nH]1 1%
N#C/C=C\Oc1ccc(Cl)cc1N 7%
Cc1nnc(NC(=O)CSc2nccn2-c2cccc(C)c2C)s1 5%
O=C(NCc1ccco1)c1cc2sccc2n1Cc1ccc(F)cc1 5%
CCOc1ccc(-c2cn(S(=O)(=O)c3cccc4nsnc34)nc2N)cc1 5%
O=C(CCn1c(=O)[nH]c2ccccc2c1=O)NCCCN1CCN(c2cccc(Cl)c2)CC1 1%
CC1=CC(C)(C)N(C(=O)CSc2nccn2C)c2cc(C)ccc21 0%
O=C(O)CCSc1nnc(-c2ccccc2)n1-c1ccccc1 4%
CSc1nnc(CNC(=O)c2ccccc2)n1-c1ccc(F)cc1 0%
CC(NC(=O)Nc1ccccc1)c1ccccc1 (configuration not stated) 10%
CC(=O)c1cc(C#N)c(SCC(=O)C(C)(C)C)nc1C 1%
COc1cccc(NC(=O)Nc2nnc(N3CCCCC3C)s2)c1 (configuration not stated) 7%
CCCn1cc(SCC(N)=O)c2ccccc21 1%
COc1ccc(S(=O)(=O)N2CCC(C(=O)N3CCc4ccccc4C3)CC2)cc1OC 2%
CCOC(=O)N1CCC(O)(c2cc(C)c(C)cc2C)CC1 3%
O=C(CNS(=O)(=O)c1ccc(Br)s1)NCc1ccc2c(c1)OCO2 5%
